PubChem BioAssay (NCATS)
Inconclusive results are not listed. Entries that show only a call come without a potency. The source made the active and inactive calls. Unless noted, calls come from the whole dose curve; as a rule, active = well fitted curve in the direction sought with a large enough effect; inconclusive = small, poorly fitted or top-dose-only effect, or another doubt; inactive = no such curve, though single readings can be large; an effect the other way counts as inactive or inconclusive.

Tests used:
[1] = target: Glutaminase kidney isoform, mitochondrial (Homo sapiens) (UniProt O94925); assay: qHTS for Inhibitors of Glutaminase (GLS): LOPAC Validation (AID 624146); note: nearly all actives have a fitted effect of over 60% in size; note: potency is the fitted concentration of half-maximal effect
Sequence of Glutaminase kidney isoform, mitochondrial (Homo sapiens) (O94925 whole entry, looked up, canonical isoform): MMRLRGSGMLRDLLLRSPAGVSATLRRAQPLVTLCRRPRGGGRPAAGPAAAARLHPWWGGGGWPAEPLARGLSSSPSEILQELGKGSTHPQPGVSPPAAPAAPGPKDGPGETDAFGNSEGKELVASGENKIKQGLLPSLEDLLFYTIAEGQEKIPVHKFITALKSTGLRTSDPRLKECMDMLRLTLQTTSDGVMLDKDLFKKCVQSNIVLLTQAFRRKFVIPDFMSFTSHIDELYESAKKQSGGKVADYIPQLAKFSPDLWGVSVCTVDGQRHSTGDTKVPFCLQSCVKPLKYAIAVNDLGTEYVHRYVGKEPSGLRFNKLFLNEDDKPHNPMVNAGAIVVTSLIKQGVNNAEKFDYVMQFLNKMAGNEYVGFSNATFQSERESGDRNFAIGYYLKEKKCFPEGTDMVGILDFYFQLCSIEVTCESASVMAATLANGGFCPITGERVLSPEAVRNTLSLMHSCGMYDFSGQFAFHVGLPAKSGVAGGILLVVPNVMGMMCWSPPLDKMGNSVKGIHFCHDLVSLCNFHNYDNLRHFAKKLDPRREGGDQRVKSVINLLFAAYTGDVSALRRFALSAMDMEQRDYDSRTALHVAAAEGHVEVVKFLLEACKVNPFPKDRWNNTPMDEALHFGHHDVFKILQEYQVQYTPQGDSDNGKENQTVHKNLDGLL
Summary of the method: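 hKGA in 45 mM KH2PO4 pH 8.2, 0.02% Tween-20 with pin-transferred compounds; 1 mM L-glutamine (stock) plus glutamate oxidase/HRP/Amplex Red coupling added. Fluorescence read initially and after 30 min at RT.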

[2] = qHTS of Trypanosoma Brucei Inhibitors: LOPAC Validation (AID 624147)
Summary of the method: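 Screened from lowest to highest concentration, compounds were pinned into TbPYK/substrate mixtures, and ADP (130 uM final) was added. Plates sat at room temperature for 45 min prior to Kinase-Glo Plus detection by luminescence.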

[3] = target: Glucagon-like peptide 1 receptor (Homo sapiens) (UniProt P43220); assay: qHTS of GLP-1 Receptor Agonists: LOPAC Validation (AID 624148);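 note: higher luminescence signal means agonism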
Sequence of Glucagon-like peptide 1 receptor (Homo sapiens) (P43220 whole entry, looked up): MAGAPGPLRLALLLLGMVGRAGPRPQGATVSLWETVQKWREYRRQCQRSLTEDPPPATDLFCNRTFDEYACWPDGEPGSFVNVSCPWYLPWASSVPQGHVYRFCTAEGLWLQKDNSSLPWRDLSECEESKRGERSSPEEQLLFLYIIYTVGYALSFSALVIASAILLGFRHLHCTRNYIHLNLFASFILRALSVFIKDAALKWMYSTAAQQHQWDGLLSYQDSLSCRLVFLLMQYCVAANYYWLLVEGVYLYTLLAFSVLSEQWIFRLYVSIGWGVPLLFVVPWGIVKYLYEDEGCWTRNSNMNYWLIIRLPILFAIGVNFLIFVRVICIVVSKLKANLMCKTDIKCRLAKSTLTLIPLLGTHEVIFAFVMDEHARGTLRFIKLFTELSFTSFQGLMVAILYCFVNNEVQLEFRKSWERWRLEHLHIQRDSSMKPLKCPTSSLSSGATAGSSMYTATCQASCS
Summary of the method: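 HEK293 cells stably co-expressing GLP-1R and a cAMP-responsive luciferase reporter, plated 12 hours before compound, then incubated 4-6 hr at 37 deg C. Luminescence read 12 min after detection reagent.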

[4] = qHTS of Nrf2 Activators: LOPAC Validation (AID 624149)
Summary of the method: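 ARE reporter activation measured in AREc32 firefly luciferase cells after 24 hr compound exposure; Steady-Glo luminescence.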

[5] = HTS Assay for Allosteric Antagonists of the Human D2 Dopamine Receptor: Hit Validation in HTRF (AID 624455); note: potency is the fitted concentration of half-maximal effect;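 note: stable D1 dopamine receptor cell line scored for blocking the D1 response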
Summary of the method: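 Signal from an HTRF read-out in D1-expressing stable cells gave hit activity as inhibition of the D1 response.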

[6] = Cytotoxicity counterscreen for NFkB agonists and antagonists (AID 624476);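 note: potency is the fitted concentration of half-maximal effect; cells exposed to compound for 48 hours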
[7] = Cell Proliferation Assay against the HBL1 Cell Line (AID 651646); settings: HBL1 DLBCL cells; at 46.1 µM (top of the series) unless noted;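 note: cells exposed to compound for 48 h before reading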
Summary of the method: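 HBL1 ABC DLBCL cells, 500/well in RPMI with 5% FBS, treated for 48 h at 37C. Viability read by CellTiter-Glo luminescence, normalized to DMSO as 100% and 9.2 uM bortezomib as 0%.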

[8] = Cell Proliferation Assay against the TMD8 Cell Line (Caspase readout at 8 hrs) (AID 651713); note: potency is the fitted concentration of half-maximal effect
Summary of the method: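 Percent activity derived from Caspase-Glo signal, DMSO set to 0% and bortezomib (9.2 uM final) to 100%. TMD8 cells were exposed to compound for 8 h in RPMI with 5% FBS.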

[9] = qHTS assay for small molecule activators of the p53 signaling pathway (AID 651743; active = well fitted activation curve with a large enough effect in the signal ratio, not every such curve was filed as active; the % refers to the signal ratio); settings: HCT-116 p53RE-bla, beta-lactamase FRET ratio, 16 h; activation: stronger effect = higher value
Summary of the method: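 HCT-116 p53RE-bla, 4,000 cells/well; 5 h settle; cpd/DMSO 16 h, 37 C; LiveBLAzer B/G 2 h RT; fluorescence intensity.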

[10] = qHTS assay for small molecule activators of the nuclear factor-kappa B (NF-kB) signaling pathway (AID 651749; active = well fitted activation curve with a large enough effect in the signal ratio; the % refers to the signal ratio); settings: NF-kB-bla ME-180 cells, beta-lactamase FRET ratio, 16 h; stronger effect = higher value
Summary of the method: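 Incubation lasted 16 hr at 37C in 5% CO2 after 23 nL compound addition to ME-180 NF-kB-bla cells. Activation appears as beta-lactamase-mediated FRET loss.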

Row | Structure (SMILES) | Potency [1] | outcome [2] | outcome [3] | outcome [4] | Potency [5] | Potency [6] | viability, percent of control [7] [%] | Potency [8] | activation [9] | activation [10]
1 | C#CCOC(=O)C1=CCCN(C)C1 | inactive | inactive | inactive | inactive | inactive |  |  |  |  | 
2 | NCCc1c[nH]c2ccc(O)cc12 | inactive | inactive | inactive | inactive | inactive |  |  |  |  | 
3 | C[C@@H](N)Cc1cnc[nH]1 | inactive | inactive | inactive | inactive | inactive |  |  |  |  | 
4 | c1ccc(CCCN2CCN(CCOC(c3ccccc3)c3ccccc3)CC2)cc1 | inactive | inactive | inactive | inactive | inactive |  |  |  |  | 
5 | O=C(N[C@H]1CN2CCC1CC2)c1ccc(Cl)cc1 | inactive | inactive | inactive | inactive | inactive |  |  |  |  | 
6 | C[C@]12N[C@H](Cc3ccccc31)c1ccccc12 | inactive | inactive | inactive | inactive | inactive |  |  |  |  | 
7 | COc1ccc2c(c[n+](C)c3c4cc5c(cc4ccc23)OCO5)c1OC | 3.16 µM (active) | inactive | inactive |  | inactive | 23.5 µM (active) | 4.88 | 2.96 µM (active) |  | 
8 | CC(Cc1ccc(O)cc1)NCC(O)c1cc(O)cc(O)c1 (stereo unspecified) | 4.47 µM (active) | inactive |  | inactive | inactive |  |  |  |  | 
9 | NC(CP(=O)(O)O)C(=O)O (stereo unspecified) | inactive | inactive | inactive | inactive | inactive |  |  |  |  | 
10 | Clc1cnc(Oc2ccc(Oc3ncc(Cl)cc3Cl)cc2)c(Cl)c1 | inactive | inactive | inactive | inactive | inactive |  |  |  | -0.174% (inactive) | 0.531% (inactive)
11 | O=C(Cc1ccc(Cl)c(Cl)c1)N1CCCCC1CN1CCCC1 (stereo unspecified) | inactive | inactive | inactive | inactive | inactive |  |  |  |  | 
12 | Cn1cnc(CCN)c1 | inactive | inactive | inactive | inactive | inactive |  |  |  |  | 
13 | NC(=NCCC[C@H](N)C(=O)O)N[N+](=O)[O-] | inactive | inactive | inactive | inactive | inactive |  |  |  |  | 
14 | Cc1nccc2c1[nH]c1ccccc12 | inactive | inactive | inactive | inactive | inactive |  |  |  |  | 
15 | NCc1cc(=O)[nH]o1 | inactive | inactive | inactive | inactive | inactive |  |  |  |  | 
16 | NC(CCP(=O)(O)O)C(=O)O (stereo unspecified) | inactive | inactive | inactive | inactive | inactive |  |  |  |  | 
17 | CNCCc1ccc(O)c(O)c1 | inactive | inactive |  | inactive | 0.13 µM (active) |  |  |  |  | 
18 | CC[C@@H](C(N)=O)N1CCCC1=O | inactive | inactive | inactive | inactive | inactive |  |  |  |  | 
19 | NC(N)=NOCCC(N)C(=O)O (stereo unspecified) | inactive | inactive | inactive | inactive | inactive |  |  |  |  | 
20 | CN[C@@H]1C[C@@H](c2ccc(Cl)c(Cl)c2)c2ccccc21 |  | inactive | inactive | inactive | inactive |  |  |  |  | 
21 | O=C(O)CC[N+](=O)[O-] | inactive | inactive | inactive | inactive | inactive |  |  |  |  | 
22 | c1ccc2sc(C3(N4CCCCC4)CCCCC3)cc2c1 | inactive | inactive | inactive | inactive | inactive |  |  |  |  | 
23 | O=C(O)Cc1cnc[nH]1 | inactive | inactive | inactive | inactive | inactive |  |  |  |  | 
